Conditions in all cases: concentration: 1 μM, replicates: in singlicate; n = 1
Assay [1] relates to T1, RSK4(Kin.Dom.1-N-terminal).
T1 construct: gene RPS6KA6

Assay [2] relates to T2, RSK4(Kin.Dom.2-C-terminal).
T2 construct: gene RPS6KA6

For assay [3], the system named is S6K1.
Assay [4] concerns SBK1.
For assay [5], the system named is SGK2.
The test system of assay [6] is SGK3.
The subject of assay [7] is SGK.
The subject of assay [8] is SIK2.
For assay [9], the system named is SIK.
Assay [10] deals with SLK.
Assay [11] deals with T3, SNARK.
T3 construct: gene NUAK2

In assay [12] the test system is SNRK.
For assay [13], the system named is SRC.
Assay [14] deals with SRMS.
The test system of assay [15] is SRPK1.
The test system of assay [16] is SRPK2.
In assay [17] the test system is SRPK3.
Assay [18] relates to STK16.
For assay [19], the system named is STK33.
The test system of assay [20] is STK35.

The structures appear in SMILES notation.
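Also: KINOMEscan kinase panel screen.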

With `CC(C)c1nc(-c2cccc(NS(=O)(=O)c3c(F)cccc3F)c2)c(-c2ccnc(Nc3ccc(N4CCOCC4)nc3)n2)s1.Cl` [GSK1723980], the “%Inh” value is on record as 0% in assay [1]; 19% in [2]; 29% in [3]; 20% in assay [4]; 0% in [5]; 15% in assay [6]. For the same compound, the “%Inh” value in [7] is 34%; in assay [8], 90.8%; in assay [9], 99.4%; in assay [10] it was 73%; in [11] it was 0%; in assay [12], 0%. The “%Inh” value in [13] turned out to be 100%; in [14], 99.7%; in assay [15], 48%; in assay [16], 0%; in [17], 0%; in assay [18] it was 30%. Besides, the “%Inh” value in assay [19] worked out at 62%; in [20], 30%.
With `Cc1ccc(NC(=O)c2cccc(N3CCCCC3)c2)cc1-c1ccc(C(=O)NCC2CC2)cc1` [GSK1917008], the “%Inh” value is 0% in assay [1]; 37% in assay [2]; 8% in [3]; 10% in assay [4]; 11% in [5]; 7% in assay [6]. For the same compound, the “%Inh” value was found to be 0% in [7]; 93.3% in assay [8]; 8% in assay [9]; 10% in [10]; 0% in assay [11]; 0% in [12]. In addition, the “%Inh” value in [13] is listed as 0%; in [14] it was 0%; in [15], 32%; in assay [16], 0%; in assay [17], 23%; in assay [18], 7%. In addition, the results for the “%Inh” value in [19] and in assay [20] were 0% and 89%, respectively.
As for `N#CC1(c2cccc(C(=O)Nc3cccc(Oc4ccc5nc(NC(=O)C6CC6)sc5n4)c3)c2)CC1`, the “%Inh” value in assay [1] was found to be 11%; in assay [2] it was 10%; in assay [3], 0%; in assay [4], 0%; in assay [5] it was 0%; in [6], 0%. Moreover, the “%Inh” value in [7] was 0%; in assay [8], 0%; in [9] it was 31%; in [10], 39%; in assay [11], 0%; in [12], 0%. Also, the “%Inh” value is 97.6% in assay [13]; 15% in assay [14]; 0% in [15]; 0% in assay [16]; 0% in assay [17]; 0% in assay [18]. The “%Inh” value in [19] is recorded as 16%; in assay [20] it was 0%.
As to `CN(c1ccc2c(c1)nc(NCc1ccccc1)n2C)c1ccnc(Nc2ccc(CS(C)(=O)=O)cc2)n1.Cl` [GW811603], the “%Inh” value stood at 0% in assay [1]; 0% in assay [2]; 0% in assay [3]; 0% in assay [4]; 24% in assay [5]; 0% in assay [6]. Besides, the “%Inh” value in assay [7] is listed as 13%; in assay [8] it was 10%; in [9], 9%; in assay [10] it was 38%; in assay [11], 0%; in [12] it was 0%. Further, the “%Inh” value came out at 32% in assay [13]; 5% in assay [14]; 0% in [15]; 30% in assay [16]; 34% in [17]; 54% in [18]. Further, the “%Inh” value in [19] and in assay [20] was 0% in each case.
As to `COc1cccc(C2=C(Nc3cccc(O)c3)C(=O)NC2=O)c1` [SB-390771], the “%Inh” value is listed as 0% in [1]; 37% in assay [2]; 11% in assay [3]; 4% in assay [4]; 0% in [5]; 16% in assay [6]. Also, the “%Inh” value in [7] was 0%; in assay [8] it was 3%; in assay [9] it was 0%; in assay [10] it was 69%; in assay [11], 0%; in [12], 0%. Also, the “%Inh” value was determined as 0% in assay [13]; 0% in assay [14]; 2% in assay [15]; 0% in assay [16]; 13% in [17]; 100% in assay [18]. For the same compound, the “%Inh” value in assay [19] and in assay [20] was 0% each time.
In the case of `Cc1ccccc1CC(=O)N1CCc2cc(-c3cn(C)c4ncnc(N)c34)ccc21` [GSK2603346], the “%Inh” value is recorded as 28% in assay [1]; 10% in assay [2]; 19% in assay [3]; 23% in assay [4]; 2% in assay [5]; 0% in [6]. In addition, the “%Inh” value was 0% in [7]; 0% in assay [8]; 0% in assay [9]; 48% in assay [10]; 34% in assay [11]; 0% in [12]. The “%Inh” value in assay [13] came out at 15%; in [14] it was 0%; in [15] it was 18%; in assay [16] it was 0%; in assay [17], 0%; in assay [18], 2%. In addition, the “%Inh” value in [19] was determined as 3%; in assay [20], 2%.
`CCn1c(-c2nonc2N)nc2c(-c3ccccc3)ncc(OCCCN)c21.O=C(O)C(F)(F)F.O=C(O)C(F)(F)F` [GSK260205]: the “%Inh” value in [1] was determined as 67%; in assay [2], 90.3%; in assay [3], 44%; in assay [4], 9%; in assay [5], 0%; in assay [6] it was 71%. For the same compound, the “%Inh” value in [7] amounted to 1%; in assay [8], 36%; in assay [9], 11%; in assay [10], 99.1%; in assay [11], 0%; in [12], 57%. Further, the “%Inh” value in assay [13] is given as 0%; in assay [14], 0%; in [15], 22%; in [16], 0%; in [17] it was 0%; in assay [18] it was 0%. Also, the “%Inh” value in [19] and in assay [20] was 0% throughout.
Turning to `CSc1ccc(NC2=C(c3ccc(Cl)cc3)C(=O)NC2=O)cc1` [SB-317658], the “%Inh” value in assay [1] came out at 5%; in assay [2], 0%; in [3], 0%; in assay [4] it was 29%; in assay [5] it was 0%; in [6], 0%. In addition, the “%Inh” value in assay [7] worked out at 0%; in [8], 9%; in assay [9] it was 25%; in assay [10] it was 8%; in assay [11], 12%; in assay [12] it was 0%. Further, the “%Inh” value in [13] is 17%; in assay [14], 3%; in assay [15] it was 0%; in [16], 7%; in [17], 9%; in [18], 24%. Further, the “%Inh” value in assay [19] and in [20] was 0% each time.
With `Cc1ccc(-c2ccc3occ(-c4ccc(S(C)=O)cc4)c3c2)nn1` (stereo not drawn), the “%Inh” value is 0% in assay [1]; 0% in assay [2]; 5% in assay [3]; 0% in assay [4]; 0% in assay [5]; 0% in assay [6]. Also, the “%Inh” value in assay [7] was found to be 0%; in assay [8], 7%; in [9] it was 0%; in [10] it was 12%; in assay [11], 0%; in [12], 0%. Further, the “%Inh” value turned out to be 6% in [13]; 0% in assay [14]; 0% in assay [15]; 6% in assay [16]; 0% in assay [17]; 12% in [18]. In addition, the “%Inh” value in [19] and in [20] was 0% throughout.

The record behind these values is publication PMC5540273 (PLoS ONE, 2017).
